Compounds with a hit are over-represented: about 7% of the library has one in this group of screens.
AHR act: human AHR activation; P35869; AID 2796; actives 2.5% (n = 320,000); activation, % at 5 µM; AHR-responsive luciferase reporter cells, luminescence; in the data active = activation above about 47%;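 note: 0% = vehicle wells and 100% = reference agonist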
ADAM10 inh: inhibitors of human ADAM10; O14672; recombinant ADAM10, EDANS/DABCYL FRET peptide cleavage, 3 h; inhibition, % at 7 µM; actives 0.62% (n = 370,000); AID 720582;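 active = inhibition above a per-campaign cutoff equal to the mean of compounds falling between control-based bounds plus 3 SD, cut at about 20% in these data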;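 note: 0% = DMSO wells while the 100% control is not disclosed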
ADAM17 inh: inhibits human ADAM17 | recombinant ADAM17, EDANS/DABCYL FRET peptide cleavage | inhibition, % at 6.95 µM | AID 720648 | actives 0.83% (n = 370,000);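 active = inhibition above the mean of compounds lying between control limits plus 3 SD, set per campaign, cut at about 8.5% in these data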;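 note: 0% = DMSO-only wells as the low control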
Target sequence (P78536 215-824 limits assumed): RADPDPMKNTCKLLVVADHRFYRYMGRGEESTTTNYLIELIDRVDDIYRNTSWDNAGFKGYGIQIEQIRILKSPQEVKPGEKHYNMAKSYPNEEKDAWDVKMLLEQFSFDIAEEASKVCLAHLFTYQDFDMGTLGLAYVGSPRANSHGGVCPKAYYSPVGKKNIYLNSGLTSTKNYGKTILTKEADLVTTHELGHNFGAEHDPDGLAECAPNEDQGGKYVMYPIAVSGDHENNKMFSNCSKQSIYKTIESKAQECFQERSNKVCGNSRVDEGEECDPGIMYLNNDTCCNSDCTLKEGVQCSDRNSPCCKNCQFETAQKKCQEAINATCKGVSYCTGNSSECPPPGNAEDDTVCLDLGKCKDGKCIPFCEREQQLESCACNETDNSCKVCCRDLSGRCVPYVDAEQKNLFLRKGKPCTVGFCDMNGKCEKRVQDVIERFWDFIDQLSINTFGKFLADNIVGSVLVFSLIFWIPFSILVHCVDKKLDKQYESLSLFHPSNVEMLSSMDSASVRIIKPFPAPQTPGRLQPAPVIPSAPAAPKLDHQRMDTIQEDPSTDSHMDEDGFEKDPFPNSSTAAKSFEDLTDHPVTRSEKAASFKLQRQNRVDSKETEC
rCAG RNA binder: molecules binding r(CAG) RNA repeats | r(CAG) RNA repeat, TO-PRO-1 dye displacement fluorescence | inhibition, % at 3 µM | actives 1.3% (n = 370,000) | AID 651821;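 active = inhibition above the plate cutoff, the mean of all test compounds on that plate plus 3 SD, cut at about 35% in these data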;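 note: 0% = DMSO alone and 100% = 100 µM mitoxantrone as full dye displacement; higher means more dye released from RNA so lower well fluorescence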
NR3A LBD binder: modulators (binders) of human NR3A ligand-binding domain. NR3A LBD differential scanning fluorimetry, Tm shift; 0% = protein alone, 100% = glycine-bound protein. Tm shift relative to glycine control, % at 25 µM. actives 2.5% (n = 340,000). AID 1259313;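 active = melting temperature shift of at least 10% of the positive control shift, at one fixed dose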
proKLK7 act: activators of human kallikrein-7 zymogen; activation, % at 7 µM; P49862; actives 0.9% (n = 370,000); purified proKLK7, EDANS-DABCYL substrate fluorescence; 100% is mature enzyme control, 0% vehicle; AID 652039;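 active = activation above the mean of all tested compounds plus 3 SD, computed per campaign excluding outliers beyond control limits, cut at about 13% in these data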
ADAM10 ctr: ADAM10 inhibition, counter-screen for ADAM17 exosite hits; shares compounds with ADAM17 inh; recombinant ADAM10, EDANS/DABCYL FRET peptide cleavage, 3 h; inhibition, % at 6.95 µM; actives 47% (n = 2,900);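 active = mean inhibition over the triplicate runs exceeds the activity threshold set in the earlier primary screen, cut at about 20% in these data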;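 note: 0% = DMSO wells and 100% = marimastat wells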
ADAM17 confirm: confirmation of inhibitors of human ADAM17; AID 743257; recombinant ADAM17, EDANS/DABCYL QFRET peptide cleavage; actives 65% (n = 2,900); shares compounds with ADAM17 inh; inhibition, % at 6.95 µM;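 active = mean inhibition across replicates above the hit cutoff set in the primary screen, cut at about 8.5% in these data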;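 note: 0% = DMSO wells and 100% = marimastat wells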
An asterisk follows results filed as active; i = inactive; / = no result given.

SMILES | AHR act | ADAM10 inh | ADAM17 inh | rCAG RNA binder | NR3A LBD binder | proKLK7 act | ADAM10 ctr | ADAM17 confirm
CCn1c(CC(=O)Nc2cccc(OC)c2)nnc1SCC(=O)N1CCN(c2ccccc2)CC1 | -1.4 | 3.9 | 12.4* | 0.0 | -0.1 | -0.3 | 30.4* | 18.4*
CCc1nc2ccccc2c(C(=O)OCC(=O)Nc2cccc(S(=O)(=O)NC3=NCCCCC3)c2)c1C | 1.8 | 15.2 | 6.0 | 2.1 | -4.2 | 0.8 | / | /
Cc1ccc(NC(CNS(=O)(=O)c2ccc(Cl)cc2)c2ccccc2)cc1 (centres undefined) | 18.0 | 14.9 | 13.1* | 3.1 | 11.3* | -0.2 | 30.7* | 15.3*
COc1ccc(NC(=O)c2[nH]c(C)c(C(C)=O)c2C)cc1S(=O)(=O)N1CCOCC1 | 11.6 | 4.6 | -2.6 | 1.5 | -3.3 | 0.2 | / | /
COC(=O)C1CCN(c2ccc([N+](=O)[O-])cc2)CC1 | -2.5 | 4.1 | 10.1* | 2.3 | 1.0 | -0.5 | 5.0 | 8.1
COc1ccc(C)cc1NC(=O)NNC(=O)C(C)Oc1ccc([N+](=O)[O-])cc1 (centres undefined) | 4.3 | 16.0 | 9.0* | 4.1 | -1.7 | -0.5 | 13.3 | 9.0*
Nc1c(S(=O)(=O)c2cccs2)c2nc3ccccc3nc2n1Cc1ccccc1 | 0.2 | i | -283.8 | 13.5 | 1.4 | -26.8 | / | /
O=C(C[C@H]1C/C=C\CC[C@@H](Cc2ccc(F)cc2)C(=O)O[C@@H](c2ccccc2)CNC1=O)N[C@H](CO)Cc1ccccc1 | 0.4 | 7.4 | 12.6* | 0.6 | -6.5 | 0.5 | 17.3 | 11.9*
COc1cccc(C(C)(O)c2nc(-c3csc4ccccc34)cs2)c1 (centres undefined) | / | 12.3 | 9.5* | 2.2 | / | -0.1 | 33.0* | 16.1*
CNS(=O)(=O)c1cccc(C(=O)OCC(=O)NC2CCCC2)c1 | 0.0 | 10.9 | 8.9* | -0.7 | 0.9 | -0.5 | 6.8 | 3.9
O=C(C(=O)N1CCC(CNC(=O)c2sc3ccccc3c2Cl)CC1)c1cccs1 | / | 16.0 | 2.1 | 4.1 | / | 0.8 | / | /
N#CCCCc1cn(-c2cccc(-c3noc4c3C(=O)N(CC(=O)N3CCOCC3)CC4)c2)nn1 | / | 1.1 | -1.3 | -0.2 | / | 0.1 | / | /
COc1ccccc1CCn1cnc(-c2ccc(F)cc2F)c1CC(C)C | / | 12.3 | 10.3* | 0.4 | / | 0.8 | 29.5* | 14.1*
CN(C(=O)c1ccc(Br)o1)C1CCCCC1 | 3.5 | 7.5 | 3.1 | -3.4 | 3.1 | 0.4 | / | /
COc1cc(NC(=O)CSc2nnc3n2C(C)(C)Cc2ccccc2-3)cc(OC)c1 | -9.6 | 1.3 | -0.3 | -0.7 | 1.6 | -0.3 | / | /
COc1ccc(S(=O)(=O)Nc2nc3ccccc3s2)cc1 | 5.6 | -1.9 | -4.4 | 21.2 | -8.0 | 0.1 | / | /
CC[C@@H](CCCCCCCn1ccc2ccccc21)CCC(=O)N(c1ccccc1)c1ccccc1 | / | 0.0 | -1.1 | 2.5 | / | -0.4 | / | /
COC(CNC(=O)[C@H](Cc1ccccc1)NC1(C(=O)NC2CCCCC2)CCCC1)OC | / | 3.0 | 2.4 | / | / | / | / | /
COC(=O)C1=C(C)N(C)C(=NCc2ccccc2C(F)(F)F)NC1c1ccc(F)cc1 (centres undefined) | / | -3.2 | -6.0 | 5.5 | / | 0.6 | / | /
OCc1cccc[n+]1CCc1ccccc1 | -1.7 | -0.5 | 10.8* | 0.7 | 2.9 | 0.5 | -10.7 | -0.9
O=C(OCC#CCSc1nnc(-c2cccc(F)c2)o1)c1ccc(F)cc1 | / | 10.6 | 1.4 | / | / | / | / | /
COC(=O)[C@@H]1C[C@H]2CC[C@H](O)C[C@H]2N1Cc1ccccc1OC(=O)c1cccs1 | 0.9 | 3.0 | 10.9* | 6.7 | 0.8 | 0.5 | -4.7 | -0.5
O=C(O)c1cc([N+](=O)[O-])ccc1-c1ccc([N+](=O)[O-])cc1C(=O)O | / | -7.5 | 9.4* | 2.9 | / | 0.1 | 1.4 | 1.5
Nc1nonc1-c1nc2ccccc2n1CC(=O)N1CCCCC1 | 8.5 | 12.1 | 9.9* | 1.6 | 1.4 | -0.4 | -12.2 | -1.2

Bioassay records deposited in PubChem BioAssay by several laboratories.
